Here are results for 30 compounds from ChEMBL document CHEMBL1157539, “Thousands of chemical starting points for antimalarial lead identification” (Nature, 2010).

Holding throughout (type): functional
The subject of experiment [1] is Plasmodium falciparum. Briefly: GSK_TCMDC: Inhibition of Plasmodium falciparum 3D7 in whole red blood cells, using parasite LDH activity as an index of growth. Test compounds present at 2uM.
Experiment [2] has as its system Plasmodium falciparum. As to the kind of experiment: GSK_TCMDC: Inhibition of Plasmodium falciparum Dd2 in whole red blood cells, using parasite LDH activity as an index of growth. Test compounds present at 2uM.
In experiment [3] the test system is HepG2. Briefly: GSK_TCMDC: Percent inhibition of human HepG2 cell line. Test compounds present at 10uM.

As to `Cc1cc(=NN=Cc2ccc(F)cc2)c2ccc(F)cc2[nH]1`, the values for the Inhibition in experiment [1], in experiment [2] and in experiment [3] were 99%, 30% and 0%, respectively.
For `COc1ccc2nccc(NCC3(O)CCC(NCc4ccc5c(n4)NC(=O)CS5)CC3)c2n1.Cl` (stereo not given) the same measures were 100%, 23% and 16%.
For `CCN(CC)c1ccc(NC(=S)NC2CCN(CCCCCNC(=O)/C=C/c3ccc(Cl)c(Cl)c3)CC2)cc1` the same measures were 100%, 58% and 16%.
For `CCn1c(-c2nonc2N)nc2c(-c3cccc(NC(=O)Nc4ccc5c(c4)CCC5)c3)ncc(OCCCN)c21.O=C(O)C(F)(F)F` the same measures were 99%, 94% and 26%.
For `N=C(NCc1ccc(O)cc1)Nc1nc(-c2ccc(OCCCn3ccnc3)cc2)cs1`, the results for the Inhibition in experiment [1], in experiment [2] and in experiment [3] were 100%, 89% and 13%, respectively.
For `CNC(=O)NC1=NC(C)(C)N(OCCCOc2cc(Cl)c(Cl)cc2Cl)C(N)=N1` the same measures were 97%, 2% and 7%.
For `CNCCNCc1ccc(-c2ccc(-c3nc4ccccc4[nH]3)s2)cc1.O=C(O)C(F)(F)F`, in that order: 99%, 15% and 11%.
For `Cl.c1cc2[nH]c(CCCCc3nc4cc(C5=N[C@H]6CCCC[C@H]6N5)ccc4[nH]3)nc2cc1C1=N[C@H]2CCCC[C@H]2N1` the same measures were 90%, 88% and 5%.
Consider `O=C(Nc1ccc(C(F)(F)F)cc1)Nc1ccccc1N1CCNCC1.O=C(O)C(F)(F)F`, for which the Inhibition – broadly, the drop in the measured response relative to a control, in per cent – in experiment [1] was determined as 94%; in experiment [2], 69%; in experiment [3], 39%.
For `COc1nc2c(CCN3CCC(NCc4ccc5c(n4)NC(=O)CO5)CC3)c(Cl)cnc2cc1F.Cl` the same measures were 99%, 40% and 17%.
For `O=C(/C=C/c1ccc(Cl)c(Cl)c1)NCCCCCN1CC[C@H](NC(=O)Nc2ccc(Oc3ccccc3)cc2)C1` the same measures were 100%, 14% and 47%.
For `COc1cc(NC(=O)c2c(-c3c(Cl)cccc3Cl)noc2C)c(OC)cc1Cl`, in that order: 85%, 67% and 4%.
With `COc1cc2c(c(OC)c1[N+](=O)[O-])C=CC1(O2)N(C)c2ccc([N+](=O)[O-])cc2C1(C)C` (stereo not given), the Inhibition in experiment [1] worked out at 92%; in experiment [2] it was 89%; in experiment [3], 0%.
For `CC(NCCC1CCC(NC(=O)N[C@H](C)C(O)(c2ccccc2)c2ccccc2)CC1)c1cccc2ccccc12` (stereo not given in full), in that order: 86%, 58% and 43%.
In the case of `COC(=O)CCCCOc1c(OC)cc(Cc2cnc(N)nc2N)cc1OC`, the Inhibition in experiment [1] amounted to 93%; in experiment [2] it was 0%; in experiment [3], 0%.
Regarding `O=C(/C=C/c1ccc(Cl)c(Cl)c1)NC1CCC(CN2CCC(c3c[nH]c4ccncc34)CC2)CC1` (stereo not given), the Inhibition came to 100% in experiment [1], 96% in experiment [2] and 16% in experiment [3].
For `COc1cc2c(cc1OC)CN(CCc1ccc(NC(=O)c3cc4cc(Cl)ccc4[nH]3)cc1)CC2` the same measures were 90%, 6% and 3%.
For `Cc1ccc(Nc2ccnc(Nc3ccc(F)c(Cl)c3)n2)cc1O.Cl`, in that order: 100%, 52% and 9%.
For `CS(=O)(=O)CCNCc1nc(-c2ccc3c(Nc4ccc(Oc5ccccn5)cc4)ccnc3c2)cs1`, the Inhibition in experiment [1] worked out at 100%; in experiment [2], 89%; in experiment [3] it was 9%.
For `N=C(N)NC(=O)Nc1cc(Cl)c(Cl)c(C(F)(F)F)c1` the same measures were 100%, 99% and 6%.
For `Cc1cccc2nc(-c3ccc(-c4ccc(CN5CCCC5CN)cc4)cc3)[nH]c12.O=C(O)C(F)(F)F` (stereo not given), in that order: 99%, 65% and 28%.
As for `CC(C)(C)c1ccc(CNC(=O)c2ccc(-c3nc4cc(C(C)(C)C)ccc4[nH]3)cc2)cc1`, the Inhibition stood at 96% in experiment [1], 49% in experiment [2] and 21% in experiment [3].
For `CS(=O)(=O)O.c1ccc2c(CNCCCCCCNCc3c(OCC4CC4)ccc4ccccc34)c(OCC3CC3)ccc2c1` the same measures were 93%, 97% and 100%.
Regarding `CCNc1cc(C)nc(Nc2ccc(NC(=O)Cc3ccc(OC)cc3)cc2)n1`, the values for the Inhibition in experiment [1], in experiment [2] and in experiment [3] were 100%, 47% and 30%, respectively.
For `CCc1ccc(-c2cnc(N)c3cc(-c4ccnc(N)n4)ccc23)cc1` the same measures were 92%, 70% and 37%.
For `Cc1nc2ccc3ccc(CNc4ccc5c(c4)CN([C@H](CCC(=O)O)C(=O)O)C5=O)cc3c2c(=O)[nH]1` the same measures were 87%, 90% and 38%.
For `Br.Oc1ccc(CCNCCCCCCNCCCc2ccc(Cl)cc2)cc1O` the same measures were 87%, 3% and 13%.
With `Cc1nc(Nc2cc(Cl)ccc2O)nc(Nc2cc(Cl)ccc2O)c1[N+](=O)[O-]`, the Inhibition was found to be 98% in experiment [1], 83% in experiment [2] and 0% in experiment [3].
As for `CS(=O)(=O)c1ccccc1CNC(=O)c1cccc(-c2ccc(-c3nc4cc(C(F)(F)F)ccc4[nH]3)cc2)c1`, the Inhibition came out at 95% in experiment [1], 7% in experiment [2] and 86% in experiment [3].
For `CC(=O)Nc1ccc(C(=O)NC2CCN(c3ccnc4cc(Cl)ccc34)C2)cc1.O=C(O)C(F)(F)F` (stereo not given) the same measures were 100%, 100% and 1%.
